Experimental data published in PubChem BioAssay (NCATS).
Records with an inconclusive call do not appear. Active and inactive are the calls of the source. The call rests on the fitted dose curve; in most records, active means well fitted inhibition curve with a large enough effect; inconclusive means small, poorly fitted or top-dose-only effect; inactive means flat fitted curve, though single readings scatter.

Target: Calcium and integrin-binding protein 1 (Homo sapiens) (UniProt Q99828)
Assay: Primary qHTS for Identification of Calcium Integrin Binding Protein 1 (CIB1) Competitor (AID 1508620);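 further: GST tagged CIB1 binding a fluorescein labelled alphaIIb integrin peptide tracer; top concentration of the series differs between compounds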
Details: CIB1-GST / FITC-alphaIIb peptide fluorescence polarization; series mostly up to 57.7 µM; activity change, negative = inhibition: at the top concentration
In short: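 Fluorescence polarization competition: CIB1-GST (1 uM final) preincubated with compound 15 min at room temperature, then FITC-labeled alphaIIb peptide (100 nM final) added for another 15 min. Polarization read at Ex 480/Em 540.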
On the % scale 0 is the no-effect control and ±100 the full control effect.

Chain of Calcium and integrin-binding protein 1 (Homo sapiens) (Q99828 whole entry, looked up): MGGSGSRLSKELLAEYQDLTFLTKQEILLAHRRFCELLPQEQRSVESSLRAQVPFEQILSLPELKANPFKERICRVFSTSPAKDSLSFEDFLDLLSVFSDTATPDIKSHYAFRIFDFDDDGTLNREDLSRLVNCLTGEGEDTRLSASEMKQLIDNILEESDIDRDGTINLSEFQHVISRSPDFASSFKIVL

Row | SMILES | activity change, negative = inhibition
1 | COCCN1CCC(C(=O)NO)(S(=O)(=O)c2ccc(Oc3ccc(OC(F)(F)F)cc3)cc2)CC1 | -4.64% [at 114 µM] (inactive)
2 | COC(=O)c1[nH]c(=O)c2ccccc2c1-c1ccc[nH]1 | -4.31% [at 114 µM] (inactive)
3 | CC(=O)O[C@@H]1C=C2[C@H](CC[C@@]3(C)[C@@]2(O)CC[C@H]2Cc4c([nH]c5ccccc45)[C@@]23C)O[C@@H]1C(C)(C)O | 1.49% (inactive)
4 | CCOc1ccc(-c2nn3ncccc3c2-c2ccc(S(C)(=O)=O)cc2)cc1 | 0.434% [at 114 µM] (inactive)
5 | CC[C@@H]1C(=O)O[C@]23C=C[C@@H]4C(C(=O)OC)=CO[C@H](O[C@@H]12)[C@@H]43 | 2.76% [at 114 µM] (inactive)
6 | C=C1C(=O)O[C@@H]2C[C@]3(C)[C@@H](CCC(C)=O)[C@@H]3C[C@H]12 | 2.23% [at 114 µM] (inactive)
7 | C=C1Cc2c(Cl)cc3[nH]c4c5c3c2[C@@]2(O)[C@@H]1C[C@@H]2C(C)(C)O[C@H]5C1CC[C@@]2(O)[C@@]35O[C@@H]3[C@H]3OC(C)(C)[C@H]3O[C@H]5CC[C@]2(C)[C@@]41C (stereo partly specified) | 3.88% [at 30.2 µM] (inactive)
8 | CC(=O)NC1C(OC2CCC3(C)C(CCC4(C)C3CC=C3C5CC(C)(C)CCC5(C(=O)O)C(O)CC34C)C2(C)C)OC(CO)C(O)C1O (stereo unspecified) | 3.4% [at 30.2 µM] (inactive)
9 | CCC(=O)N1CCc2cc(OC)c(O)cc2C1 | 0.464% [at 114 µM] (inactive)
10 | C=C(C)[C@@H]1CC[C@]2(C(=O)O)CC[C@]3(C)[C@H](CCC4[C@@]5(C)CCC(=O)C(C)(C)C5C(O)C[C@]43C)C12 (stereo partly specified) | -0.62% (inactive)
11 | C[C@@H]1O[C@@H](O[C@H]2[C@H](OC(=O)[C@]34CCC(C)(C)C[C@H]3C3=CCC5[C@@]6(C)CC[C@H](O[C@@H]7O[C@H](CO[C@@H]8OC[C@H](O)[C@H](O)[C@H]8O)[C@@H](O)[C@H](O)[C@H]7O)C(C)(C)C6CC[C@@]5(C)[C@]3(C)C[C@H]4O)OC[C@@H](O)[C@@H]2O)[C@H](O)[C@H](O[C@@H]2OC[C@](O)(CO)[C@H]2O)[C@H]1O[C@@H]1OC[C@H](O)[C@H](O[C@@H]2OC[C@@H](O)[C@H](O)[C@H]2O)[C@H]1O (stereo partly specified) | 2.98% [at 12.4 µM] (inactive)
